Laboratory results from PubChem BioAssay AID2315 (National Center for Advancing Translational Sciences (NCATS), 2010).
Among all 290,000 compounds or so, about 27,000 (9.3%) were called active. Cut-off read from the data, not from the text of the source: active = inhibition mostly above about 28% (no sharp cut-off); inactive = mostly below about 43%. What follows is part of a selection rich in actives, with near analogues and random picks from the rest.

assay: A qHTS for Small Molecule Inhibitors of Shiga Toxin; conditions: Vero cells, Shiga toxin protein synthesis inhibition reporter; at 38.7 µM, active compounds read high; note: 0% is about no effect

Row | Structure (SMILES) | inhibition
1 | O=C(/C=C/c1ccc2c(c1)OCO2)NCc1ccc(F)cc1 | 26.5% (inactive)
2 | COc1cc(C(C(=O)NC2CCCC2)N(Cc2ccccc2)C(=O)c2snc(C(N)=O)c2N)ccc1O (stereo unspecified) | -1.22% (inactive)
3 | CCCC(=O)n1nc(-c2ccccc2)nc1N | 17.2% (inactive)
4 | O=C(Nc1ccccc1-c1nc2ccccc2[nH]c1=O)c1cccs1 | -5.13% (inactive)
5 | O=C(NCCCN1CCOCC1)c1cc2c(s1)CCC2 | 33% (inactive)
6 | Cn1cccc1C(=O)N1CCc2ccccc2C1 | 36.9% (inactive)
7 | Brc1ccc(C2CC(c3ccccc3)=Nc3ccccc3N2)cc1 (stereo unspecified) | 105% (active)
8 | COC(=O)c1ccc(NC(=O)CSc2nncn2-c2cccnc2)cc1 | 29.9% (inactive)
9 | CC(=O)Oc1ccc(N(C(C)=O)S(=O)(=O)c2ccc3ccccc3c2)cc1Br | 33.2% (inactive)
10 | CSc1ccccc1N1CCN(CCCCCC(=O)NC2CCCc3ccccc32)CC1 (stereo unspecified) | -5.33% (inactive)
11 | O=C1Nc2ccccc2C12Nc1ccccc1S2 (stereo unspecified) | 103% (active)
12 | COc1ccc(/C=C2\SC(=S)N(CC(=O)NNC(=O)c3ccncc3)C2=O)cc1 | 30.3% (inactive)
13 | Cc1[nH]n(-c2ccccc2)c(=O)c1/C=N/NC(=O)c1ccoc1C | 125% (active)
14 | CCCN(CCC)c1ccc(C(O)c2nnc(-c3ccccc3)o2)cc1 (stereo unspecified) | 29.6% (inactive)
15 | O=C(NCC(=O)N1CCN(c2ncc(C(F)(F)F)cc2Cl)CC1)c1ccc(Br)o1 | -3.85% (inactive)
16 | CCOc1ccc(C(=O)Nc2ccncc2)cc1 | 77.7% (inactive)
17 | CC(C)CNC(=S)Nc1ccc(F)cc1 | 13.2% (inactive)
18 | Cc1[nH]c(C)c(S(=O)(=O)N2CCN(c3cccc(C(F)(F)F)c3)CC2)c1C(=O)N1CCCCC1 | -4.18% (inactive)
19 | Cc1cccc(CSc2nnc(Cn3c(=O)sc4ccccc43)n2C)c1 | -3.45% (inactive)
20 | COc1ccc(CC(=O)NC(C)CCc2ccccc2)cc1 (stereo unspecified) | -4.86% (inactive)
21 | Cc1cccc(N2CCN(c3ccc(C(N)=O)cc3[N+](=O)[O-])CC2)c1C | 5.45% (inactive)
22 | O=C(Nc1nnc(-c2ccc(F)cc2)s1)c1c(F)cccc1Cl | 3.43% (inactive)
23 | CN(c1ccccc1)S(=O)(=O)c1ccc(Cl)c(C(=O)NCCc2c[nH]c3ccccc23)c1 | 1.16% (inactive)

Row | Structure (SMILES) | inhibition
24 | O=C(NCN1CCN(CCO)CC1)c1cnccn1 | 13% (inactive)
25 | CCCCCC(=O)Nc1ccc(-c2cn3cccnc3n2)cc1 | 64.5% (inactive)
26 | O=C(Nc1cccc([N+](=O)[O-])c1)Nn1cnnc1 | -6.68% (inactive)
27 | C=C(C)CSc1nc(N)c2c3c(sc2n1)CCC3 | 77.1% (active)
28 | CCOc1ccc(CN2CCC(n3nccc3NC(=O)C3CC3)CC2)cc1CO | -3.78% (inactive)
29 | Cc1ccc(S(=O)(=O)NCC(=O)N(CC(=O)NCC2CCCO2)c2cccc(F)c2)cc1 (stereo unspecified) | -9.17% (inactive)
30 | COc1ccccc1N(C)C(=O)c1cc(S(=O)(=O)N2CCc3ccccc32)cn1C | 8.5% (inactive)
31 | COc1ccc(S(=O)(=O)N2CCC(C(=O)NCCC(=O)NCc3cccc(OC)c3)CC2)cc1 | -13% (inactive)
32 | CCCn1c(C2CCCN2c2nc(-c3ccc(C)cc3)cs2)nc2cc(Cl)c(N3CCCCC3)cc21 (stereo unspecified) | 26.1% (inactive)
33 | Cc1cccc(N(CC(=O)Nc2ccc(-c3nc4ccc(C)cc4s3)cc2)S(C)(=O)=O)c1 | 146% (active)
34 | Cc1coc2c1c(C)cc1oc(=O)c(CC(=O)NCC(=O)N[C@H](C(=O)O)C(C)C)c(C)c12 | -15% (inactive)
35 | CCCCCC(O)(CCN1CCCCC1)c1ccccc1 (stereo unspecified) | -8.74% (inactive)
36 | N#CC(=C1SC=CS1)c1nc(-c2ccccc2)cs1 | 79.5% (active)
37 | FC(F)(F)c1ccnc(Oc2ccc(C3=NCCS3)cc2)c1 | 64.7% (active)
38 | Cc1cc(C)c[n+](-c2nc3ccccc3nc2[N-]S(=O)(=O)c2cccs2)c1 | 1.54% (inactive)
39 | COc1cccc(C(=O)NNC(=O)c2ccccc2Br)c1 | -5.95% (inactive)
40 | Cc1ccc(/C=C2\SC(=S)N(CCC(=O)Nc3ccc(O)cc3)C2=O)cc1 | 0.715% (inactive)
41 | O=C(c1ccccc1)N1N=C(c2ccccc2O)CC1c1ccc(Br)cc1 (stereo unspecified) | 10.4% (inactive)
42 | O=CN1CCN(C2CC(=O)N(c3ccc4c(c3)OCO4)C2=O)CC1 (stereo unspecified) | 19.5% (inactive)
43 | O=C(NCCN1CCOCC1)c1ccc(/C=C2\Sc3ccccc3N(Cc3ccc(F)cc3)C2=O)cc1 | -4.17% (inactive)
44 | Cc1ccc2c(C)c(C(=O)N3CCC(N4CCC(C(=O)NC5CC5)CC4)CC3)oc2c1 | -13.3% (inactive)
45 | CCOc1ccc(S(=O)(=O)N2CCC(c3ccccc3)CC2)cc1C(=O)O | -1.98% (inactive)
46 | Cc1cc(C)nc(N/N=C/c2ccncc2)n1 | -5.35% (inactive)

Row | Structure (SMILES) | inhibition
47 | CC1CCN(C2=NC(=O)/C(=C/c3ccc(O)cc3)S2)CC1 | 38.6% (inactive)
48 | O=C(CCc1nnc(Cc2ccc3c(c2)OCO3)o1)NCCc1ccccc1Cl | -5.99% (inactive)
49 | O=C(CSc1nc2ccccc2o1)N1CCN(c2ccccc2)CC1 | -6.06% (inactive)
50 | CCCCN(CC)CCNC(=O)CCNC(=O)Cn1ccc2ccccc2c1=O | -4.87% (inactive)
51 | Cc1ccc(O)c(NC(=O)c2cc(-c3ccco3)on2)c1 | 81.4% (active)
52 | CN(C(=O)c1cccc(OC2CCN(S(=O)(=O)N(C)C)CC2)c1)C1CCOC1 (stereo unspecified) | 21.6% (inactive)
53 | COc1cccc(NS(=O)(=O)c2ccc(-c3coc(C)n3)cc2)c1 | -7.18% (inactive)
54 | NC(=O)COc1ccc(C23CC4CC(CC(C4)C2)C3)cc1 | 58.8% (active)
55 | NS(=O)(=O)c1ccc2nc(NC(=O)CS(=O)(=O)c3ccc(F)cc3)sc2c1 | -4.57% (inactive)
56 | Cc1ccc(/C=N/NC(=O)C2=NNC(c3ccccc3)(c3ccccc3)C2)c(O)c1 | 33.7% (inactive)
57 | Cc1oc2cc3oc(=O)ccc3cc2c1C | 40.7% (active)
58 | COc1ccc(-c2nc3n(c(=O)c2C#N)CCS3)c(OC)c1 | -7.88% (inactive)
59 | Cc1ccc(OCC(=O)Nc2ccc(C(=O)O)cc2NC(=O)COc2ccc(C)c(C)c2)cc1C | -6.8% (inactive)
60 | Cc1ccc(-c2cc(C(=O)N/N=C/C=C/c3ccco3)c3ccccc3n2)cc1C | 92.8% (inactive)
61 | COc1cc(/C=N\Nc2ccc([N+](=O)[O-])cn2)ccc1OCC(=O)O | 31.3% (inactive)
62 | COc1ccc(COC(=O)c2ccc(Cl)c(S(=O)(=O)N3CCOCC3)c2)cc1F | -8.8% (inactive)
63 | CSc1nnc(-c2ccc(C(F)(F)F)cn2)o1 | 47.1% (active)
64 | CCC1(CC)NC(=O)N(Cc2nc3ccccc3s2)C1=O | 26.9% (active)
65 | C=CCNC(=S)N/N=C/c1ccc(OCc2ccccc2)cc1 | -15.4% (inactive)
66 | O=C(NC(=S)Nc1ccccc1N1CCCCC1)c1ccc(F)cc1 | -27.2% (inactive)
67 | CCOC(=O)C(C)n1cnc2sc(C)c(C)c2c1=O (stereo unspecified) | 17.6% (inactive)
68 | CC(=O)NCCC(=O)Nc1cc(S(=O)(=O)N2CCCCC2)ccc1Oc1cccc(C)c1 | -10.6% (inactive)
69 | CCc1ccc(NC(=O)C(=O)NNC(=O)c2cccs2)cc1 | 39.1% (active)

Row | Structure (SMILES) | inhibition
70 | CN(C)/C(=N\OC(=O)c1ccccc1)c1nonc1N | -8.6% (inactive)
71 | O=C(NNC(=O)C1CCCC1)c1ccc(F)cc1 | 10.8% (inactive)
72 | COc1ccc(N2CCN(C(=O)c3cn(C)c4ccc(S(=O)(=O)N5CCOCC5)cc4c3=O)CC2)cc1 | -3.12% (inactive)
73 | O=S1(=O)N=C(N(CCO)/N=C/c2ccccc2F)c2ccccc21 | -5.12% (inactive)
74 | Cc1ccc(CC2CC(=O)N(c3ccc4c(c3)OCCO4)C2=O)cc1 (stereo unspecified) | 51.2% (inactive)
75 | CCOC(=O)C(CC)/C(C)=N\NC(=O)c1cccc(C)c1 (stereo unspecified) | 66.3% (active)
76 | COc1ccccc1NC(=O)CSc1nnc(CNC(=O)c2ccccc2F)o1 | 15.5% (inactive)
77 | Cc1ccccc1C(=O)N1CCC(C(=O)Nc2ccc(S(=O)(=O)N(C)C(C)C)cc2)CC1 | 24.6% (inactive)
78 | Brc1ccc(-c2csc(N/N=C/c3cccnc3)n2)cc1 | 37% (inactive)
79 | CCCCc1nc(SCC(=O)Nc2nnc(C(C)C)s2)n[nH]1 | 24% (inactive)
80 | COc1ccc(CNC(=O)c2ccc(Br)s2)cc1OC | 31.8% (inactive)
81 | Cn1c(=NC(=O)c2cnccn2)sc2ccccc21 | 48.7% (active)
82 | N#Cc1ccc(-c2ccc(F)cc2)nc1Sc1ccccc1 | -10% (inactive)
83 | COc1ccc2c(c1OC)C(=O)OC2c1c(O)nc(SC)n(-c2ccccc2)c1=O (stereo unspecified) | -8.28% (inactive)
84 | O=C(Nc1nncs1)c1ccccc1NS(=O)(=O)c1cccs1 | -4.57% (inactive)
85 | O=C(c1cc(-c2cccc(O)c2)on1)N1CCc2ccccc2C1 | 35.6% (active)
86 | CCOc1ccccc1-c1cc(C(=O)N2CCOCC2)c2ccccc2n1 | -10.7% (inactive)
87 | CCC(CC)NC(=O)CSc1nnc(-c2c[nH]c3ccccc23)o1 | -14.4% (inactive)
88 | CCC(=O)NC(=S)Nc1ccc(NC(=O)c2ccco2)c(Cl)c1 | 46.1% (inactive)
89 | Cc1ccccc1CSc1nnc(-c2ccccc2)c(=O)[nH]1 | -6.33% (inactive)
90 | Cc1ccc(C(=O)NCCNC(=O)c2cnccn2)cc1 | 3.15% (inactive)
91 | Cc1c(C(=O)NCC(c2ccco2)N2CCCC2)oc2ccc(Cl)cc12 (stereo unspecified) | 49.7% (inactive)
